# In the library only some 1.4% were active in any assay of this set; here they are far more common.
# A3A deaminase – blocks human APOBEC3A ssDNA deamination; P31941; recombinant A3A, FAM/TAMRA ssDNA deamination fluorescence; inhibition, % at 20 µM; hit rate 0.41% among 330,000; AID 493011;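 active means at least 40% inhibition at 20 µM here, with at most 30% in a related deaminase screen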;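 further: plate controls were A3A with DMSO for no effect and wells lacking A3A enzyme for full effect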
# APOBEC3G inh – APOBEC3G (human) deaminase inhibition; Q9HC16; recombinant A3G, ssDNA deamination FAM/TAMRA fluorescence; inhibition, % at 20 µM; hit rate 0.28% among 330,000; AID 493012;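 active means inhibition of at least 40% at 20 µM, with no more than 30% in the related APOBEC3A deaminase screen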;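 further: plate controls were DMSO wells with A3G for no effect and wells lacking A3G enzyme for full effect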
# LANA-H2B inh – blocks KSHV LANA binding to histone H2A/H2B. Q9QR71. cell-free LANA-H2A/H2B peptide, fluorescence polarization. inhibition, % (test concentration not listed). hit rate 0.6% among 320,000. AID 2629; in the data active means inhibition mostly above about 10%, no sharp cut-off; inactive means mostly below about 6.7%
# Target sequence (Q9QR71 whole entry, looked up): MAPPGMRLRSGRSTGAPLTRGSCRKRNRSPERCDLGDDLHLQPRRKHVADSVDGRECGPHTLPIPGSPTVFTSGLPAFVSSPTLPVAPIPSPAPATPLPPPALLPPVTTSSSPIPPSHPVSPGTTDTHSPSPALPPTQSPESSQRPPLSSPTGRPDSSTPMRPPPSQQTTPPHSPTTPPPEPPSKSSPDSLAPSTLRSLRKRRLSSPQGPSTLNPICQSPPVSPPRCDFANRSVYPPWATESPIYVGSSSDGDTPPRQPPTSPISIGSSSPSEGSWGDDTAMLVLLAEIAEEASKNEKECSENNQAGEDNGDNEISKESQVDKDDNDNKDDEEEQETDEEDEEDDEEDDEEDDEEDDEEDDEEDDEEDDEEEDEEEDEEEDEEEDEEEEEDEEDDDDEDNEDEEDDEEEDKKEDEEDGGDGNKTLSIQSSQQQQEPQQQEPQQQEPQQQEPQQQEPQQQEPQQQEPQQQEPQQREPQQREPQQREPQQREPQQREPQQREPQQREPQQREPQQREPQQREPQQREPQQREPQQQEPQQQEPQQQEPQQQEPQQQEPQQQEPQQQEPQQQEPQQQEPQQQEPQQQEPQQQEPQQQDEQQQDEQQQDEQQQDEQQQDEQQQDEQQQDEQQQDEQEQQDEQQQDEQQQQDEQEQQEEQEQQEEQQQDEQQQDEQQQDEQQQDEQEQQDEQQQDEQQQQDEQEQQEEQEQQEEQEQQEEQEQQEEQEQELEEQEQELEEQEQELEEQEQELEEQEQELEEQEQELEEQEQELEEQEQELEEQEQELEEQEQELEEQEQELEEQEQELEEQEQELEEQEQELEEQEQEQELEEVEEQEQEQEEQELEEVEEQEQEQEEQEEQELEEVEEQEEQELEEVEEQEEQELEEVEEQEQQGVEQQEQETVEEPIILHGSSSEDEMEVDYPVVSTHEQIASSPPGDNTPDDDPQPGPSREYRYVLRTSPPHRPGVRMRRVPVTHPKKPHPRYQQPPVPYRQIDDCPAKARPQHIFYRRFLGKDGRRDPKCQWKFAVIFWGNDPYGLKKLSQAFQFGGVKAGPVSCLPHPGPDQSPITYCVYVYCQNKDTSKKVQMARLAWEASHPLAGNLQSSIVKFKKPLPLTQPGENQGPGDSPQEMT
# HDAC3 inh – human HDAC3 inhibition; O15379; recombinant HDAC3, fluorogenic peptide/trypsin coupled, fluorescence; inhibition, % at 8.3 µM; hit rate 0.15% among 320,000; in the data active means inhibition above about 26%, passing the limit was not always enough
# Starred values were filed as active, the others as inactive; nt = no result given; + = active, no number.
SMILES,A3A deaminase,APOBEC3G inh,LANA-H2B inh,HDAC3 inh
CN(CC(=O)Nc1ccc(N2CCOCC2)cc1)C(=O)COc1ccccc1F,10,5,-4,1
O=C(CN1C(=O)C2C3C=CC(C3)C2C1=O)NCc1ccc2c(c1)OCO2 (stereo not given),4,4,19*,-5
CCn1c(CSc2nnc(-c3cccnc3)n2-c2ccccc2C)nc2cc(C(=O)O)ccc21,4,-5,18*,-3
CCOc1ccc(-n2c(=O)c3sccc3n(CC(=O)NC3CCCCC3)c2=O)cc1,-5,-11,29*,-3
CC(C)C[C@H](NC(=O)c1nc[nH]c1C(=O)NCc1ccc(CNC(=O)OC(C)(C)C)cc1)C(=O)OC(C)(C)C,-1,-13,-1,35*
CN(C)c1ccc(CC2C(=O)Nc3ccccc32)cc1 (stereo not given),-5,45*,6,-1
O=C(Nc1ccnn1C1CCN(C(=O)c2cc(Cl)ccc2F)CC1)C1CCOC1 (stereo not given),-2,-1,11,4
O=C(CCc1nc(-c2ccccc2F)no1)Nc1ccc(Oc2ccccc2)cc1,-5,-4,-3,27*
Cc1noc(C)c1COC(=O)c1cc(S(=O)(=O)N2CCOCC2)ccc1F,-5,-6,31*,-6
COc1ccccc1NC(=O)c1ccc(NC(=O)COC(=O)C2CC2C)cc1 (stereo not given),3,7,19*,-1
COc1cccc(COC(=O)C2CCN(S(=O)(=O)c3ccc(C)cc3C)CC2)c1OC,0,-1,27*,12
CN(CCCCCC(=O)/C=N/O)Cc1ccccc1,4,-8,0,1
Cc1ccc(S(=O)(=O)/C(C#N)=C/c2c[nH]c3ccccc23)cc1,-5,-5,17*,-4
CC(C)Cc1ccc(CN2CCCC(NC(=O)c3cccc(-n4cnnc4)c3)C2)cc1 (stereo not given),-2,-4,53*,1
CCOc1ccc(C2CC(c3ccccc3C)n3nc(N)nc3N2)cc1 (stereo not given),-2,1,33*,-2
C[C@@H]1COC(=O)[C@@H](Cc2ccc(F)cc2)C/C=C\C[C@@H](CC(=O)NCCO)C(=O)N1,-1,0,-137,-10
CC(C)C(=O)Nc1nnc(S(=O)(=O)N(C)c2ccc(Cl)cc2)s1,-1,-2,-1,-2
COCCNC(=S)NNC(=O)c1ccco1,-1,-3,61*,1
CN(CC(=O)Nc1cccc(F)c1)C(=O)Cn1c(=O)cnc2ccccc21,2,-8,2,-5
COCCCn1c(=O)cc(C)[nH]c1=S,-2,1,15*,0
Cc1ccccc1NC(=S)N1CCC(C(=O)c2ccc(F)cc2)CC1,0,1,28*,2
COCCNc1oc(/C=C/c2ccccc2OC)nc1S(=O)(=O)c1ccccc1,-3,-2,7,-14
CCOC(=O)N1CCN(c2cc(=O)n(-c3cccc(C)c3)c(=O)[nH]2)CC1,3,-8,3,0
OC(C#CCN1CCCC1)(c1ccccc1)c1cccnc1 (stereo not given),1,8,27*,4
Fc1ccc(COc2ccc(C(=S)N3CCCC3)cc2)cc1,-8,-4,22*,0
SMILES,A3A deaminase,APOBEC3G inh,LANA-H2B inh,HDAC3 inh
Cc1c(Cl)cccc1N(CC(=O)O)S(C)(=O)=O,5,2,11*,-3
CCOc1ccc(NC(=O)CN2C(=O)NC(CCc3ccccc3)C2=O)cc1OCC (stereo not given),-1,0,1,1
CC(C)(C)c1ccc(Cn2c(=N)n(CC(O)c3ccco3)c3ccccc32)cc1 (stereo not given),4,-2,18*,13
COC(=O)c1ccc(Cn2c(O)c(N=NC(N)=S)c3ccccc32)o1,20,5,4,39*
COc1cc(NC(=O)CN(C)S(=O)(=O)c2ccc(-c3ccc(=O)[nH]n3)s2)cc(OC)c1,-1,4,-3,1
COCCCn1c(=NC(=O)c2ccncc2)c(C#N)cc2c(=O)n3cccc(C)c3nc21,2,0,5,-84
O=C(Oc1ccc(=O)n(-c2ccccc2)n1)c1ccc(Cl)cc1,3,-3,-1,17
COc1ccccc1NCC(=O)n1nc(C)cc1C,0,1,nt,nt
CC1=C(C)CC(C(=O)N2CCN(C/C=C/c3ccccc3)CC2)C(C(=O)O)C1 (stereo not given),-2,-6,-2,-4
CCc1cc(CNC(=O)C2CCC(=O)N(CCc3cccc(F)c3)C2)on1 (stereo not given),4,-2,nt,nt
COc1ccc(C(=O)CSc2nnc(CNC(=O)c3ccc(OC)cc3)n2C)cc1,-4,-7,4,9
O=c1[nH]c2ccc(S(=O)(=O)N3CCCCC3)cc2[nH]1,-3,-7,1,3
CN(C)S(=O)(=O)c1cccc(NC(=O)CCc2c[nH]c3ccccc23)c1,-3,-4,+,10
CC(C(=O)NCc1cccc(Cl)c1)N1C(=O)c2ccccc2C1=O (stereo not given),1,-14,4,7
O=C(c1cccc([N+](=O)[O-])c1)c1ccc2c(c1)OCCOCCOCCOCCO2,-3,-5,13*,6
CC(OC(=O)c1cc(S(=O)(=O)N2CCOCC2)ccc1F)C(=O)NC1CCCC1 (stereo not given),0,-3,25*,-1
COc1ccccc1-c1c(C)oc2cc(OC(=O)c3ccco3)ccc2c1=O,-3,-7,0,31*
Cc1ccc(N(C(=O)c2csnn2)C(C(=O)NC(C)(C)C)c2cccs2)cc1 (stereo not given),-1,6,1,3
COc1ccccc1NS(=O)(=O)c1ccc(C(=O)N2CC(C)OC(C)C2)cc1 (stereo not given),-4,-6,20*,0
COc1cc(/C=C/C(=O)OCC(=O)NC(=O)NC(C)C)cc(S(=O)(=O)N2CCc3ccccc32)c1OC,-5,-6,26*,6
CC(C)Cn1c(CCCNC(=O)c2ccc(F)cc2)nc2ccccc21,0,0,11*,4
CC1(C)CC(=O)C=C(Nc2cccc(F)c2)C1,-3,-8,3,11
CCc1nc2ccccc2[nH]c1=O,-3,-5,27*,-5
COc1cc(C(N)=O)cc(Cl)c1OC,0,-4,0,0
CN(C)Cc1ccccc1Sc1cccc2ccccc12,nt,nt,-1,2
CN(C)CCNC(=O)C1CC(=O)N(c2ccc(F)c(Cl)c2)C1 (stereo not given),2,-2,94*,1

# Screens (PubChem BioAssay)
